High-throughput results deposited in PubChem BioAssay by several laboratories.
Shown are actives, neighbours in structure and some others; about 6.9% of the full set was active somewhere.
SKKanGAS inh – blocks kanamycin growth of S. pyogenes SKKanGAS strain; BacTiter-Glo, 6 h; inhibition, % at 7.5 µM; hit rate 1.3% among 300,000;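 active means mean replicate score, as percent of positive control median, at least 50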;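 further: strain carries kanamycin resistance gene driven by streptokinase promoter and grows in 40 µg/ml kanamycin; loss of luminescence reflects streptokinase promoter inhibition or plain growth inhibition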
Beta cell apopt – blocks beta cell apoptosis; hit rate 0.8% among 300,000; INS-1E cytokine-induced death, ATP luminescence, 48 h; percent of positive-control rescue, neutral wells zero; AID 435005; protection from apoptosis, % (concentration not given with the values);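 active means Every replicate reaches about 75%, or at least half do and their mean reaches it too, limit read from the data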;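 further: higher means more ATP so stronger rescue from cytokine killing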
MPTP inh – permeability transition pore inhibition; isolated mouse mitochondria, Ca2+ swelling absorbance, 30 min; inhibition, % at 10 µM; hit rate 1.4% among 360,000; AID 602449;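 active means inhibition of 50% or more, scaled per plate between neutral and stimulator controls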
CSC inhib – cancer stem cell inhibition. cancer stem cell-like cells viability, luminescence. inhibition, % at 7.5 µM. hit rate 1.1% among 300,000. AID 2717; in the data active means inhibition above about 75%; tested in HMLE shEcad cells
Mdm2-MdmX inh – inhibitors of human Mdm2/MdmX interaction; O15151+Q00987; SaOS-2 split-luciferase Mdm2/MdmX complementation, luminescence; inhibition, % at 8 µM; hit rate 3% among 330,000;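 active means inhibition of at least 50% at 8 µM in the primary screen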
Target sequence (O15151 whole entry, looked up): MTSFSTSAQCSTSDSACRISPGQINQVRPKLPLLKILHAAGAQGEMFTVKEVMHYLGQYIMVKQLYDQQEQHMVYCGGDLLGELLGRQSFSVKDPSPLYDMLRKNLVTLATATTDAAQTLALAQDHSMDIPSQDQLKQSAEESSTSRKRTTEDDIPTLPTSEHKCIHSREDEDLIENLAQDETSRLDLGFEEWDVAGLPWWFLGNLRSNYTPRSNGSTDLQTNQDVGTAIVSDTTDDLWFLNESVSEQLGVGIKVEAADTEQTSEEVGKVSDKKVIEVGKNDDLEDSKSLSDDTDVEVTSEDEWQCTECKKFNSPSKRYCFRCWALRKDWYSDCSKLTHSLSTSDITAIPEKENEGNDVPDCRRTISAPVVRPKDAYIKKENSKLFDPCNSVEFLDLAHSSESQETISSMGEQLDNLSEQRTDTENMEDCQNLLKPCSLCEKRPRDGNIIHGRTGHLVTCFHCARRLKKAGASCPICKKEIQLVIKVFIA
Target sequence (Q00987 whole entry, looked up): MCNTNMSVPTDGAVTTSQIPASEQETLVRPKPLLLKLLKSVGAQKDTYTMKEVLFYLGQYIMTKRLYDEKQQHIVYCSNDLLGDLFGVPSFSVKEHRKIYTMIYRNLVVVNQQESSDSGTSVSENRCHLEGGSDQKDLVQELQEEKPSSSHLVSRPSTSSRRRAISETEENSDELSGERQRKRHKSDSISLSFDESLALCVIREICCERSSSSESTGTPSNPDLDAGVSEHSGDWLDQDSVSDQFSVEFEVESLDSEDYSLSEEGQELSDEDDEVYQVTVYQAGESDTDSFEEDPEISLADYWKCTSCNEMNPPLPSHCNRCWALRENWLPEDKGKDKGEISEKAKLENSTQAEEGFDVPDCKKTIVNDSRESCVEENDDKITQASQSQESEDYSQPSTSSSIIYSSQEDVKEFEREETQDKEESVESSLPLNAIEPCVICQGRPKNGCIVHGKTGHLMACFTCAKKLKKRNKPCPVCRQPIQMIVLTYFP
GRIN3A LBD mod – modulators (binders) of human NR3A ligand-binding domain; AID 1259313; hit rate 2.5% among 340,000; NR3A LBD differential scanning fluorimetry, Tm shift; 0% = protein alone, 100% = glycine-bound protein; Tm shift relative to glycine control, % at 25 µM;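 active means melting temperature shift of at least 10% of the positive control shift, at one fixed dose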
Rh123 counter – membrane potential counter-screen of mitochondrial pore inhibitors; shares compounds with MPTP inh; AID 624504; inhibition, % at 10 µM; hit rate 78% among 5,000; isolated mitochondria, Rhodamine 123 fluorescence; in the data active means inhibition above about 22%
MPTP swell DR – MPTP inhibition, dose response swelling confirmation. hit rate 58% among 780. isolated mitochondria swelling, absorbance. AID 651561. shares compounds with MPTP inh. IC50, µM; in the data active means IC50 below about 20 µM
MPTP cs DR – active in counter-screen for permeability transition pore inhibitors. shares compounds with MPTP inh. isolated mitochondria counterscreen, fluorescence read-out. IC50, µM. hit rate 49% among 780. AID 651564; in the data active means IC50 below about 80 µM
Each line names hits and unclear results; the compound was inactive in the other large screens (follow-up assays come after a bar, where shown).

O=C(NCCCCNCCCNC(=O)c1ccccc1)c1ccccc1	none (no result: SKKanGAS inh, Beta cell apopt, CSC inhib)
O=C(Nc1ccccc1)Nc1cc([N+](=O)[O-])ccc1F	MPTP inh 63, GRIN3A LBD mod 20 | Rh123 counter 91
COc1ccc(NC(=O)Nc2cccc(F)c2)c(OC)c1	none
CC(=C/c1ccccc1)/C=N/NC(=O)CSc1nc(C)cc(C)n1	MPTP inh 62 (no result: CSC inhib) | Rh123 counter 33
CC(C)(C)C1CCC2(CC1)C(C#N)=C(SCC(=O)NC1CCCCC1)NC(=O)C2C#N (centres undefined)	Beta cell apopt 107, MPTP inh 79, CSC inhib inconclusive, GRIN3A LBD mod 12 | Rh123 counter 88
Cc1cc(C)c(C#N)c(SCCS(=O)(=O)c2ccc(Cl)cc2)n1	none
CO/N=C/C(NC(=O)c1ccc(C(F)(F)F)cc1)C(=O)OC (centres undefined)	none (no result: CSC inhib)
CC(C)(C)NCC(O)COc1ccccc1C1CCCC1 (centres undefined)	MPTP inh 95 (no result: SKKanGAS inh) | Rh123 counter inactive | MPTP swell DR 6.8 | MPTP cs DR 56
CCCn1c(SCC(=O)Nc2nc3c(s2)CCCC3)nc2c1c(=O)n(C)c(=O)n2C	MPTP inh 85 | Rh123 counter 33
Clc1ccc(OCCN2CCN(c3ncnc4sccc34)CC2)cc1	Beta cell apopt 106, MPTP inh 100 (no result: SKKanGAS inh) | Rh123 counter 101
COC(=O)c1cccc(NC(=O)c2cccc([N+](=O)[O-])c2)c1	none
COc1cc(NC(=O)NCCN2CCN(c3ccc(Cl)cc3)CC2)ccc1C	MPTP inh 70 | Rh123 counter inactive | MPTP swell DR inactive | MPTP cs DR 73
CCCOc1nc2c(c(=O)n(C)c(=O)n2C)n1Cc1cccc2ccccc12	Beta cell apopt 103, MPTP inh 70 | Rh123 counter 74
CN(C)c1ccc(CNCc2cccnc2)cc1	none
COc1ccc(CCNC2=C(Cl)C(=O)N(CCc3ccccc3)C2=O)cc1OC	none
O=C(Nc1ccc(Br)cc1)/C(=C/c1cccc([N+](=O)[O-])c1)NC(=O)C1CCCCC1	MPTP inh 90 | Rh123 counter 84
CCCN(CCC)S(=O)(=O)c1ccc(C(=O)Nc2nc3c(s2)CCc2ccccc2-3)cc1	none
CCCCc1ccc(NC(=S)NCc2cccc(OC)c2)cc1	MPTP inh 70, GRIN3A LBD mod 11 | Rh123 counter 91
O=C(Nc1ccc(Br)cc1)Nn1cnnc1	none
Cc1nonc1NC(=O)CSc1nnnn1-c1ccccc1	none
N#C/C(=C(/O)CCl)c1nc(-c2ccccc2)cs1	none
NCCOc1ccc(C23CC4CC(CC(C4)C2)C3)cc1	MPTP inh 76 | Rh123 counter inactive
Cc1cc(Oc2ccccc2)nc(NCc2ccccc2)n1	none
N#C/C(=C\c1ccc(-c2ccccc2Cl)o1)C(=O)Nc1nc2ccccc2s1	MPTP inh 74, GRIN3A LBD mod 18 | Rh123 counter 43
O=c1c2ccccc2nc(-c2ccccc2)n1O	none
CC(C)Cc1csc(NC(=O)c2ccc(Cl)cc2)c1C(=O)O	SKKanGAS inh 74, MPTP inh 90 | Rh123 counter 88
CN1CCCN(C(c2ccccc2)c2ccc(Cl)cc2)CC1 (centres undefined)	MPTP inh 99 (no result: Beta cell apopt, CSC inhib) | Rh123 counter inactive
Cc1ccc(/C=C2/Sc3ccccc3N(CC(=O)NCC3CCCO3)C2=O)cc1 (centres undefined)	none
CCC(C(=O)OCC(=O)Nc1cc(Cl)cc(Cl)c1)c1ccccc1 (centres undefined)	SKKanGAS inh 53, MPTP inh 82, GRIN3A LBD mod 12 | Rh123 counter 90
O=C(CC1S/C(=N/N=C/c2cccs2)NC1=O)Nc1ccc(Cl)cc1 (centres undefined)	none
CCCCCCN1C=C/C(=C\C=C(C#N)C#N)c2ccccc21	MPTP inh 51 | Rh123 counter inactive | MPTP swell DR 9.3 | MPTP cs DR <2.5
Cc1ccc(C23CC4CC(CC(CN)(C4)C2)C3)cc1	MPTP inh 80 (no result: Beta cell apopt, CSC inhib, Mdm2-MdmX inh) | Rh123 counter inactive | MPTP swell DR 5 | MPTP cs DR 75
COc1cc(C(O)c2nc3ccccc3s2)cc(OC)c1OC (centres undefined)	none
CCOC(=O)C1=C(COC(=O)COc2cc(C)ccc2C)NC(=O)NC1C (centres undefined)	none (no result: CSC inhib)
CCOC(=O)c1ccc(NC(=O)CCc2nc(-c3ccccc3Cl)no2)cc1	MPTP inh 89 | Rh123 counter 76
Clc1ccc(/C=C\c2nccc3c2[nH]c2ccccc23)cc1	MPTP inh 70, GRIN3A LBD mod 20 (no result: Beta cell apopt, CSC inhib, Mdm2-MdmX inh) | Rh123 counter 83
COc1ccc(C(=O)N2CCN(c3ccc([N+](=O)[O-])c(NCCc4ccc(OC)c(OC)c4)c3)CC2)cc1	Beta cell apopt 106, MPTP inh 85 | Rh123 counter inactive | MPTP swell DR 6 | MPTP cs DR <2.5
O=C(Nc1ccccc1Cl)Nc1ccnn1C1CCN(C(=O)C2CCOC2)CC1 (centres undefined)	none (no result: SKKanGAS inh, Beta cell apopt, CSC inhib, Mdm2-MdmX inh, GRIN3A LBD mod)
COc1ccc(CCNC(=O)COC(=O)CNS(=O)(=O)c2ccc(SC)c([N+](=O)[O-])c2)cc1	none (no result: SKKanGAS inh, CSC inhib)
CC1CCc2c(sc(NC(=O)c3cccn3C)c2C(N)=O)C1 (centres undefined)	none (no result: SKKanGAS inh)
O=C(c1cc(COc2cccc(C(F)(F)F)c2)on1)N1CCC(c2ccncc2)CC1	Beta cell apopt 111, MPTP inh 97 | Rh123 counter 99
Clc1ccccc1CNc1ncnc2nc[nH]c12	none
Cc1ccc2nc(Cl)c(/C=N/NC(=O)c3ccccc3O)cc2c1	MPTP inh 65, GRIN3A LBD mod 20 | Rh123 counter 76
C/C(=N\NC(=O)c1c([N+](=O)[O-])c(C)nn1C)c1ccc(NC(=O)C2CCCC2)cc1	none
O=C(Nc1cccc2c1CCCC2)c1ccccc1Cl	none
CCCCCCn1c(=O)c(Cc2ccccc2)c(O)c2ccccc21	MPTP inh 58 (no result: CSC inhib) | Rh123 counter 59
O=C(CSc1ccccn1)NC1CCCc2c1cnn2-c1ccccc1F (centres undefined)	none (no result: SKKanGAS inh, Beta cell apopt, CSC inhib, Mdm2-MdmX inh, GRIN3A LBD mod)
CC(C)(C)NC(=S)Nc1ccc(Br)cc1	MPTP inh 51 | Rh123 counter 66
COc1ccc(Br)cc1/C=N/NC(=O)c1cccnc1	none
CCCCn1c(N)c(N(CC)C(=O)c2cc(S(=O)(=O)N3CCCCCC3)ccc2OC)c(=O)[nH]c1=O	none
CC(C)(C=O)C1=CC(=O)c2ccccc2C1=O	MPTP inh 100, GRIN3A LBD mod 11 (no result: SKKanGAS inh, Mdm2-MdmX inh) | Rh123 counter inactive
S=C(NCCC(c1ccccc1)c1ccccc1)Nc1ccccc1Cl	none
COc1ccc(CCNc2nc(C)nc3c2oc2ccccc23)cc1OC	MPTP inh 71 | Rh123 counter 91
